In the supplement of paper PMC10849652:
The full data set covers some 8,800 targets. This sample favours those with a hit. About 0.5% of all pairs of compound and target were hits. Unmarked numbers belong to inactive results.

Key:
Test in all cases: log2 fold change, soluble protein after heating vs DMSO (PISA); higher = thermal stabilisation; K562 lysate, 10 uM; active = over 0.2 and 3.5 SD of the protein, either way, in both replicates (recomputed)
lapatinib = compound: CS(=O)(=O)CCNCc1ccc(-c2ccc3ncnc(Nc4ccc(OCc5cccc(F)c5)c(Cl)c4)c3c2)o1 [lapatinib]
Procedure, shortened: (§1)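 Soluble protein was defined as the supernatant remaining after 21,000xg for 90 min, following pooling of heated aliquots and adjustment to 0.5% NP-40 at 4°C. Before that, crude K562 extract at 1 mg/mL protein in PBS pH 7.4 with 1 mM MgCl2 was treated with 10 μM compound for 30 min and heated for 3 min across 48°C-58°C. Quantification used TMTpro 16plex LC-MS/MS with channel sums equalised, and values are log-two fold changes in thermal stability relative to solvent controls from duplicates.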

pictilisib = compound: CS(=O)(=O)N1CCN(Cc2cc3nc(-c4cccc5[nH]ncc45)nc(N4CCOCC4)c3s2)CC1 [pictilisib]
Procedure, shortened: as §1

crizotinib = compound: C[C@@H](Oc1cc(-c2cnn(C3CCNCC3)c2)cnc1N)c1c(Cl)ccc(F)c1Cl [crizotinib]
Procedure, shortened: as §1

[1] = compound: C[C@H](C1=CC=C(C=C1)C(=O)NC2=C3C=CNC3=NC=C2)N
Procedure, shortened: as §1

duvelisib = compound: C[C@H](Nc1ncnc2nc[nH]c12)c1cc2cccc(Cl)c2c(=O)n1-c1ccccc1 [duvelisib]
Procedure, shortened: as §1

gandotinib = compound: Cc1cc(Nc2cc(CN3CCOCC3)c3nc(C)c(Cc4ccc(Cl)cc4F)n3n2)n[nH]1 [gandotinib]
Procedure, shortened: as §1

tozasertib = compound: Cc1cc(Nc2cc(N3CCN(C)CC3)nc(Sc3ccc(NC(=O)C4CC4)cc3)n2)n[nH]1 [tozasertib]
Procedure, shortened: as §1

doramapimod = compound: Cc1ccc(-n2nc(C(C)(C)C)cc2NC(=O)Nc2ccc(OCCN3CCOCC3)c3ccccc23)cc1 [doramapimod]
Procedure, shortened: as §1

bafetinib = compound: Cc1ccc(NC(=O)c2ccc(CN3CC[C@H](N(C)C)C3)c(C(F)(F)F)c2)cc1Nc1nccc(-c2cncnc2)n1 [bafetinib]
Procedure, shortened: as §1

[2] = compound: Cc1cccc(CC(=O)N2CCc3c2ccc(-c2cn(C)c4ncnc(N)c24)c3F)n1
Procedure, shortened: as §1

nilotinib = compound: Cc1cn(-c2cc(NC(=O)c3ccc(C)c(Nc4nccc(-c5cccnc5)n4)c3)cc(C(F)(F)F)c2)cn1 [nilotinib]
Procedure, shortened: as §1

[3] = compound: Cc1nc(Nc2n[nH]c3c2CN(C(=O)N[C@H](CN(C)C)c2ccccc2)C3(C)C)c2sccc2n1
Procedure, shortened: as §1

dasatinib = compound: Cc1nc(Nc2ncc(C(=O)Nc3c(C)cccc3Cl)s2)cc(N2CCN(CCO)CC2)n1 [dasatinib]
Procedure, shortened: as §1

[4] = compound: Cc1ncc(-c2ccnc(Nc3ccc(S(C)(=O)=O)cc3)n2)n1C(C)C
Procedure, shortened: as §1

[5] = compound: Cn1cc(-c2ccc3c(c2)CCN3C(=O)Cc2cccc(C(F)(F)F)c2)c2c(N)ncnc21
Procedure, shortened: as §1

quisinostat = compound: Cn1cc(CNCC2CCN(c3ncc(C(=O)NO)cn3)CC2)c2ccccc21 [quisinostat]
Procedure, shortened: as §1

tipifarnib = compound: Cn1cncc1[C@@](N)(c1ccc(Cl)cc1)c1ccc2c(c1)c(-c1cccc(Cl)c1)cc(=O)n2C [tipifarnib]
Procedure, shortened: as §1

[6] = compound: NC(=O)Nc1cc(-c2cccc(F)c2)sc1C(=O)N[C@H]1CCCNC1
Procedure, shortened: as §1

[7] = compound: NC(=O)c1cnc(N[C@@H]2CCCC[C@@H]2N)nc1Nc1cccc(-n2nccn2)c1
Procedure, shortened: as §1

[8] = compound: NC1(c2ccc(-c3nc4ccn5c(=O)[nH]nc5c4cc3-c3ccccc3)cc2)CCC1
Procedure, shortened: as §1

UniProt P36969, sequence (P36969 whole entry, looked up): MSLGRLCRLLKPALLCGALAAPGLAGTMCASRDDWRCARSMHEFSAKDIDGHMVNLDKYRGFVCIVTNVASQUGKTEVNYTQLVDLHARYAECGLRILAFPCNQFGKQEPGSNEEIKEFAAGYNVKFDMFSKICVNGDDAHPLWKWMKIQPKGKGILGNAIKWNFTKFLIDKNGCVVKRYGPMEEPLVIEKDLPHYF
UniProt P51617, sequence (P51617 whole entry, looked up): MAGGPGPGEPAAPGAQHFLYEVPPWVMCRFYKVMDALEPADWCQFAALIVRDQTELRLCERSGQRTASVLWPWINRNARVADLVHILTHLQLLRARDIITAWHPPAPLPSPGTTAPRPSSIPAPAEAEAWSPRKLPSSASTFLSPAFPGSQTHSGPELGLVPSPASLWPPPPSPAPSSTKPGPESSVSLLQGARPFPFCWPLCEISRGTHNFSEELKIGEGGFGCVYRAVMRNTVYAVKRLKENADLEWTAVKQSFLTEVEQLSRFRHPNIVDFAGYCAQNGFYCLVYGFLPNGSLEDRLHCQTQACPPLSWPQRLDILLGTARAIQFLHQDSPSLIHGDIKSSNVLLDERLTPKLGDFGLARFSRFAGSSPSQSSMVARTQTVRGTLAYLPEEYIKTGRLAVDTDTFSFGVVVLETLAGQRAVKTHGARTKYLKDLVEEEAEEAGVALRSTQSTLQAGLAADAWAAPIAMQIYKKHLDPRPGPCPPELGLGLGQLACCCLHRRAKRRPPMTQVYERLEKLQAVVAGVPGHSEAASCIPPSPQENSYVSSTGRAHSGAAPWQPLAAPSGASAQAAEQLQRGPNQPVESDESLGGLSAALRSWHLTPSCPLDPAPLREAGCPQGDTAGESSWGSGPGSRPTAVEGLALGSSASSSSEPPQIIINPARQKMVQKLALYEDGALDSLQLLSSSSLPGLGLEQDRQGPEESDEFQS
UniProt Q9H4A5, sequence (Q9H4A5 whole entry, looked up): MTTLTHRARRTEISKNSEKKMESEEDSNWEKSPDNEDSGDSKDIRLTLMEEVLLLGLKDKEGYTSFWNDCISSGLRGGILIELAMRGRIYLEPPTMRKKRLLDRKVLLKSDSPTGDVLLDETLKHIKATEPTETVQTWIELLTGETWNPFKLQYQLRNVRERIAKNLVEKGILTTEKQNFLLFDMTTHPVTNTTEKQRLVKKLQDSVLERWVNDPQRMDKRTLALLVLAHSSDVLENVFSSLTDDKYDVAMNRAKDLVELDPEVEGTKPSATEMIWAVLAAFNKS
UniProt Q9BUJ2, sequence (Q9BUJ2 whole entry, looked up): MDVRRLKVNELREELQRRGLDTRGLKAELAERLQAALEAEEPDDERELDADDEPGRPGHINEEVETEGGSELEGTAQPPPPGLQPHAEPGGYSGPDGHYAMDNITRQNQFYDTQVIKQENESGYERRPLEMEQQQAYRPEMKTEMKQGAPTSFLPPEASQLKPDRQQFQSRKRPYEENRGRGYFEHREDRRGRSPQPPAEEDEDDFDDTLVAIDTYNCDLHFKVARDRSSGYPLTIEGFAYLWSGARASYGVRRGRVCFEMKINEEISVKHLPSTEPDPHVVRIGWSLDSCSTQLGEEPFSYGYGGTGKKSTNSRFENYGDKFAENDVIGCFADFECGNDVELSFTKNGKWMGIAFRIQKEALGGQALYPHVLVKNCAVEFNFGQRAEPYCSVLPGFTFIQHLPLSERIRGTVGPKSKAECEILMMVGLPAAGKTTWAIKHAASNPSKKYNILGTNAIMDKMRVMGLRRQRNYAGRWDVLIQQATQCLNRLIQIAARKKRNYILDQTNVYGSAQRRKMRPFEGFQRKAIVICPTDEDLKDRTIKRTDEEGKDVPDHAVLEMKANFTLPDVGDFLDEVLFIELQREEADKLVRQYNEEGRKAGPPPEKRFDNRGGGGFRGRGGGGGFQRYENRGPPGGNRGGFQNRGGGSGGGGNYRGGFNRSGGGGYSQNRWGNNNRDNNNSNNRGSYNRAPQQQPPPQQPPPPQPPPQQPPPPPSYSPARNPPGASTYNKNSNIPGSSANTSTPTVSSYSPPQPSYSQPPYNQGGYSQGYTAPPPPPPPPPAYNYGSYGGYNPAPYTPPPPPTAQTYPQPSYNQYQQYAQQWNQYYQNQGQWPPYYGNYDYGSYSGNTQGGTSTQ
UniProt Q92805, sequence (Q92805 whole entry, looked up): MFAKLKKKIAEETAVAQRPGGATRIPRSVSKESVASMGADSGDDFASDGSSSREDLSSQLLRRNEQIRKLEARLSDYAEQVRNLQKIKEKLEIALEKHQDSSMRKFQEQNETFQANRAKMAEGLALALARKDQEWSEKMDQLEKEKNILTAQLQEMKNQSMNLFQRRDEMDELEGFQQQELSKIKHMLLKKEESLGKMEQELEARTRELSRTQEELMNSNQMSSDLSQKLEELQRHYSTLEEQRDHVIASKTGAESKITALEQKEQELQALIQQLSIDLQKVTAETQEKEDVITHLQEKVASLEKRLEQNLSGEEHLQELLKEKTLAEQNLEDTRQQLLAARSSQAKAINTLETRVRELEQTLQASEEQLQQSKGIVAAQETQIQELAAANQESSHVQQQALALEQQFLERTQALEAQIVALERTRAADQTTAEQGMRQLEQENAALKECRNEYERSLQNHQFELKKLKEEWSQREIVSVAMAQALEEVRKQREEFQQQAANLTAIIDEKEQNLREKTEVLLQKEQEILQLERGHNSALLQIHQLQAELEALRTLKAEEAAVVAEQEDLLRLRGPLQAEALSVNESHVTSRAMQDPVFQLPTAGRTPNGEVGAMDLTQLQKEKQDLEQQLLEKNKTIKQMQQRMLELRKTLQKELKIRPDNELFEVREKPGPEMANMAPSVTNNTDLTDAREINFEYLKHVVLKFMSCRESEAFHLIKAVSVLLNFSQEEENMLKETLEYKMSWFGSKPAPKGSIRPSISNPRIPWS
UniProt P55795, sequence (P55795 whole entry, looked up): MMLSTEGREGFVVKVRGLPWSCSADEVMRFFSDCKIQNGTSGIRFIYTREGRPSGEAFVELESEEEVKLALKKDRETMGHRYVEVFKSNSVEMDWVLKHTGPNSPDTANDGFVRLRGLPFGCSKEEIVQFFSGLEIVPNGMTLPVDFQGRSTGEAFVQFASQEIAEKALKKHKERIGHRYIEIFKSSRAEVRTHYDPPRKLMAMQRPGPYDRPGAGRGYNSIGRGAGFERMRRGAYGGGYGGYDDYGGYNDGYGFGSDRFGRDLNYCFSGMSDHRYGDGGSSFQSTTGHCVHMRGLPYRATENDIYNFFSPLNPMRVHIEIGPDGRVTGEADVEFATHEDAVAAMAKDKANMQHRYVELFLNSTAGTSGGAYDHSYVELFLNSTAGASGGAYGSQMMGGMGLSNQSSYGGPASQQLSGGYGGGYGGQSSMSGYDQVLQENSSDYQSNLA
UniProt Q99714, sequence (Q99714 whole entry, looked up): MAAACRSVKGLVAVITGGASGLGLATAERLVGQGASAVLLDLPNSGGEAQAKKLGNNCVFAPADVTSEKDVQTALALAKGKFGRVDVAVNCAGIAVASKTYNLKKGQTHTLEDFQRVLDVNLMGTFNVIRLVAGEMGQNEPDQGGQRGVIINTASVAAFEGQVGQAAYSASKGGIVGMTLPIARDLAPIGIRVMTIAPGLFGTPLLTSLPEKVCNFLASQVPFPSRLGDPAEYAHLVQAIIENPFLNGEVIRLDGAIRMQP
UniProt Q9H4A6, sequence (Q9H4A6 whole entry, looked up): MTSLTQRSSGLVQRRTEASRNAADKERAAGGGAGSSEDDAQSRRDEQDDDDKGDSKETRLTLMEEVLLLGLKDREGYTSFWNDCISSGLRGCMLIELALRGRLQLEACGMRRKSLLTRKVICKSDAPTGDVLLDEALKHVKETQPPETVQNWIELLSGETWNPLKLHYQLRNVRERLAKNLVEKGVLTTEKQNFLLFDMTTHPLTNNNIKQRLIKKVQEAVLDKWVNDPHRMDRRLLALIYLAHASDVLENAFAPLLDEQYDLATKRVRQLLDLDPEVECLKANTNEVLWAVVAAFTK
UniProt Q8IY47, sequence (Q8IY47 whole entry, looked up): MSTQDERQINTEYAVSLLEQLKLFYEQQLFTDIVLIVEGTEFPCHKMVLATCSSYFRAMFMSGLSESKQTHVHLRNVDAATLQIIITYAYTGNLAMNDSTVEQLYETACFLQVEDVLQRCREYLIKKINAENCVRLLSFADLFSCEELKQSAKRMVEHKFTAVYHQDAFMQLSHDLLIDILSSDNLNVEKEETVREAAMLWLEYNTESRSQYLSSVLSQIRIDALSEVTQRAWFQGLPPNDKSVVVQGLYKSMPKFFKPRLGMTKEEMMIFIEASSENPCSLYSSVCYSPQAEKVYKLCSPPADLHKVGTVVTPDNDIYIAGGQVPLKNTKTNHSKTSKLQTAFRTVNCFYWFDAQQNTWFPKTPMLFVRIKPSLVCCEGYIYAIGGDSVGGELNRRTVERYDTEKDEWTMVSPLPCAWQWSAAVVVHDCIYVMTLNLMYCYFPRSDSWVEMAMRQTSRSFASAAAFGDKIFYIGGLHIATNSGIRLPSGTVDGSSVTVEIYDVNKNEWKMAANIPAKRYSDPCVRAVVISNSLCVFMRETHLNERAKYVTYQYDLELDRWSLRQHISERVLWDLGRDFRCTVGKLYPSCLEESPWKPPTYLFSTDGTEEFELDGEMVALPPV
UniProt P82970, sequence (P82970 whole entry, looked up): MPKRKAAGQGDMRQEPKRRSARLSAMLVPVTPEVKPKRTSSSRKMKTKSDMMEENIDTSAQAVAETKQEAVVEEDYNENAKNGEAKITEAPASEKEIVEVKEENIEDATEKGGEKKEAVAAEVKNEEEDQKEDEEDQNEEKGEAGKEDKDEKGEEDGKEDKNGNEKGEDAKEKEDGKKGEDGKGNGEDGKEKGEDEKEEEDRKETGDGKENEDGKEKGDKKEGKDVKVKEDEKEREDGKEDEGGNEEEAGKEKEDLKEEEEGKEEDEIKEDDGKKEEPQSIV

| Target | log2 fold change (lapatinib) | log2 fold change (pictilisib) | log2 fold change (crizotinib) | log2 fold change [1] | log2 fold change (duvelisib) | log2 fold change (gandotinib) | log2 fold change (tozasertib) | log2 fold change (doramapimod) | log2 fold change (bafetinib) | log2 fold change [2] | log2 fold change (nilotinib) | log2 fold change [3] | log2 fold change (dasatinib) | log2 fold change [4] | log2 fold change [5] | log2 fold change (quisinostat) | log2 fold change (tipifarnib) | log2 fold change [6] | log2 fold change [7] | log2 fold change [8] |
| --- | --- | --- | --- | --- | --- | --- | --- | --- | --- | --- | --- | --- | --- | --- | --- | --- | --- | --- | --- | --- |
| GSTZ1 (UniProt G3V4T6) | 0 | 0.04 | -0.015 | -0.067 | 0.028 | 0.061 | 0.004 | -0.035 | -0.071 | 0.146 | 0.026 | 0.009 | -0.024 | -0.016 | 0.083 | 0.016 | 0.014 | 0.029 | -0.012 | -0.007 |
| KBTBD2 (UniProt Q8IY47) | -0.036 | -0.019 | -0.073 | -0.139 | -0.01 | 0.124 | -0.056 | -0.005 | -0.07 | 0.138 | 0.014 | -0.005 | 0.012 | 0.006 | 0.028 | -0.178 | -0.018 | 0.007 | 0.009 | -0.202 |
| HSPA8 (UniProt E9PK54) | -0.067 | -0.013 | 0.051 | -0.025 | 0.004 | 0.058 | 0.067 | 0.011 | 0.026 | 0.046 | 0.023 | -0.053 | -0.024 | -0.021 | -0.032 | -0.093 | -0.01 | 0.113 | -0.033 | 0.004 |
| HSD17B10 (UniProt Q99714) | -0.031 | -0.013 | 0.002 | -0.049 | 0.013 | 0.022 | -0.031 | -0.008 | 0 | 0.026 | 0 | -0.044 | -0.034 | -0.001 | -0.017 | -0.01 | 0.008 | 0.013 | -0.002 | 0.005 |
| GOLPH3L (UniProt Q9H4A5) | 0.019 | -0.048 | -0.106 | -0.028 | -0.027 | -0.05 | -0.071 | -0.009 | -0.146 | 0.029 | -0.045 | 0.033 | 0 | -0.006 | 0.01 | -0.026 | 0.018 | 0.094 | 0.013 | -0.039 |
| GOLGA1 (UniProt Q92805) | -0.406 (active) | 0.007 | 0.012 | 0.056 | -0.101 | 0.024 | -0.087 | 0.001 | -0.066 | -0.025 | 0.033 | -0.009 | -0.026 | -0.015 | 0.022 | -0.073 | -0.099 | 0.042 | 0.106 | 0.004 |
| HDLBP, A0A024R4E5 | 0.005 | -0.017 | -0.028 | 0.002 | -0.003 | -0.03 | 0.006 | 0.018 | -0.049 | 0.013 | -0.011 | 0.006 | -0.038 | 0.014 | 0.015 | -0.076 | 0.001 | 0.018 | -0.002 | -0.022 |
| INTS7 (UniProt Q9NVH2) | 0.01 | -0.032 | -0.07 | -0.096 | 0.01 | -0.077 | -0.01 | 0.4 | 0.141 | 0.012 | -0.02 | -0.014 | -0.004 | -0.009 | -0.008 | -0.071 | 0.037 | 0.088 | 0.032 | -0.002 |
| HNRNPH2 (UniProt P55795) | 0.025 | -0.004 | -0.097 | -0.048 | -0.024 | 0.068 | -0.032 | 0.062 | 0.018 | 0.008 | -0.07 | 0.04 | 0.049 | 0.071 | 0.003 | -0.147 | -0.003 | 0.014 | -0.037 | -0.113 |
| HMGN5 (UniProt P82970) | -0.058 | 0.032 | 0.046 | 0.239 | 0.018 | -0.081 | 0.02 | -0.066 | 0.013 | -0.184 | 0.029 | 0.001 | 0.03 | 0.019 | -0.003 | 0.074 | 0.04 | -0.042 | -0.027 | -0.003 |
| IRAK4 (UniProt Q9NWZ3) | -0.021 | -0.018 | 0.175 | 0.012 | 0.026 | -0.082 | 0 | 0.011 | -0.013 | 0.012 | -0.115 | 0.065 | 0.051 | -0.012 | 0.023 | -0.066 | -0.044 | 0.413 (active) | 0.028 | 0 |
| IRAK1 (UniProt P51617) | 0.023 | -0.008 | 0.799 (active) | -0.111 | -0.169 | 0.26 | -0.116 | 0.172 | -0.036 | 0.168 | -0.036 | 0.011 | 0.051 | 0.112 | 0.131 | -0.145 | 0.016 | 0.373 (active) | 0.005 | -0.005 |
| GOLPH3 (UniProt Q9H4A6) | 0.007 | -0.013 | -0.123 | -0.049 | 0.005 | 0.034 | 0.025 | 0.031 | -0.073 | 0.045 | -0.008 | 0.008 | -0.071 | 0.044 | -0.013 | -0.065 | -0.039 | 0.012 | -0.023 | -0.02 |
| IGF2BP3 (UniProt O00425) | 0.013 | -0.038 | -0.031 | -0.032 | 0.017 | -0.04 | 0.001 | -0.006 | -0.045 | 0.053 | -0.046 | 0.008 | -0.035 | 0.006 | 0.063 | -0.045 | 0.008 | 0.039 | 0.013 | -0.027 |
| GPX4 (UniProt P36969) | -0.037 | -0.03 | -0.01 | 0.041 | -0.008 | -0.065 | 0 | -0.001 | -0.033 | -0.051 | -0.011 | -0.001 | 0.01 | 0.039 | -0.024 | -0.012 | -0.009 | 0.02 | -0.011 | 0.011 |
| HNRNPUL1 (UniProt Q9BUJ2) | -0.008 | -0.05 | 0.043 | 0.005 | 0.01 | -0.013 | 0.012 | -0.107 | 0.051 | -0.023 | -0.291 (active) | 0.018 | -0.012 | 0.006 | 0.01 | 0.015 | 0.019 | 0.045 | -0.003 | -0.009 |
